Data from PubChem BioAssay (NCI).
This is part of a sample that, as a whole, favours compounds with a hit. Of some 79,000 tested, about 15% had one in any assay. Active and inactive are the calls of the source. Rule as the data show it: active = growth inhibition above about 70%; inactive = the rest.

How the values were obtained:
[1] = NCI Yeast Anticancer Drug Screen. Data for the rad52 strain (AID 147);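 also: 0% = growth of vehicle-treated control cultures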; settings: S. cerevisiae rad52 mutant growth inhibition, hits give high values
Outline: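 Screen used a yeast mutant impaired in DNA repair. After compound exposure, growth was measured. Values reflect inhibition compared with vehicle-treated cells.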

[2] = NCI Yeast Anticancer Drug Screen. Data for the wt1 strain (AID 149);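 also: 0% = growth of vehicle-treated wt1 cultures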; settings: S. cerevisiae wt1 strain (SPY 50644) growth inhibition, hits give high values
Outline: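 Yeast wt1 strain exposed to compounds; growth inhibition measured relative to vehicle-treated controls.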

[3] = NCI Yeast Anticancer Drug Screen. Data for the rad50EPP+ strain (AID 151);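 also: 0% = growth of vehicle-treated control cultures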; settings: S. cerevisiae rad50 mutant strain, hits give high values
Outline: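 Exposing the rad50EPP+ strain to each compound, growth was compared with vehicle-only cultures to give inhibition.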

[4] = NCI Yeast Anticancer Drug Screen. Data for the mgt1 strain (AID 153); settings: S. cerevisiae mgt1 mutant growth inhibition, hits give high values
Outline: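 Genetically defined yeast (mgt1) treated with compound; inhibition of growth expressed against vehicle-treated controls.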

[5] = NCI Yeast Anticancer Drug Screen. Data for the rad50 strain (AID 155);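 also: 0% = growth of vehicle-only cultures of the same strain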; settings: S. cerevisiae rad50 strain growth inhibition, hits give high values
Outline: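 Yeast carrying a defined DNA repair defect were exposed to test compounds, and growth was compared with vehicle-treated controls to give percent inhibition.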

[6] = NCI Yeast Anticancer Drug Screen. Data for the mec2-1 strain (AID 157); settings: S. cerevisiae mec2-1 strain, hits give high values
Outline: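 Readout is yeast growth inhibition, normalised to vehicle-treated controls, in the mec2-1 strain exposed to compound.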

[7] = NCI Yeast Anticancer Drug Screen. Data for the rad14 strain (AID 159);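 also: 0% = growth of vehicle-treated control cultures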; settings: S. cerevisiae rad14 strain growth inhibition, hits give high values
Outline: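 Yeast cells carrying a defined DNA-repair defect were exposed to compounds, and growth inhibition was calculated relative to vehicle-treated control cultures.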

[8] = NCI Yeast Anticancer Drug Screen. Data for the sgs1 mgt1 strain (AID 161);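 also: 0% = growth of cultures given vehicle only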; settings: S. cerevisiae sgs1 mgt1 strain, hits give high values
Outline: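 Yeast cells carrying a defined DNA-repair defect were exposed to test compounds. Growth inhibition was measured relative to vehicle-treated controls.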

[9] = NCI Yeast Anticancer Drug Screen. Data for the CLN2oe strain (AID 163);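 also: 0% = growth of vehicle-only control cultures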; settings: S. cerevisiae CLN2oe strain, hits give high values
Outline: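 Values reflect how much compound exposure reduced yeast growth, referenced to vehicle-exposed cells. Assay organism is a strain with a defined genetic change affecting cell-cycle control.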

[10] = NCI Yeast Anticancer Drug Screen. Data for the cln2 rad14 strain (AID 165);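 also: 0% = growth equal to vehicle treated cultures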; settings: S. cerevisiae cln2 rad14 strain, hits give high values
Outline: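 Relative to vehicle controls, growth inhibition of compound-treated cln2 rad14 yeast was recorded.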

[11] = NCI Yeast Anticancer Drug Screen. Data for the bub3 strain (AID 167); settings: S. cerevisiae bub3 mutant strain, hits give high values
Outline: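 Compounds were applied to a genetically altered yeast strain carrying a cell-cycle control defect. Growth inhibition was scored against vehicle-treated controls.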

[12] = NCI Yeast Anticancer Drug Screen. Data for the wt2 strain (AID 169);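 also: 0% = growth of vehicle-treated yeast cultures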; settings: S. cerevisiae wt2 strain growth inhibition, hits give high values
Outline: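 Values express reduction in yeast growth under compound treatment, referenced to vehicle-treated cells.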

[13] = NCI Yeast Anticancer Drug Screen. Data for the mlh1 strain (AID 171);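 also: 0% = growth of vehicle-treated control cultures of the same strain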; settings: S. cerevisiae mlh1 strain growth inhibition, hits give high values
Outline: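 Steps: expose the defined-mutant yeast strain to compound; expose a parallel culture to vehicle; measure growth; express compound effect as inhibition relative to the vehicle culture.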

[14] = NCI Yeast Anticancer Drug Screen. Data for the sgs1 strain (AID 173);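 also: 0% = growth of vehicle-only control cultures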; settings: S. cerevisiae sgs1 mutant, hits give high values
Outline: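 Treat defined-mutant yeast with compound; measure growth; calculate inhibition relative to vehicle-treated cells.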

[15] = NCI Yeast Anticancer Drug Screen. Data for the mlh1 rad18 strain (AID 175); settings: S. cerevisiae mlh1 rad18 strain growth inhibition, hits give high values
Outline: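 Test agents were incubated with a yeast strain of defined genotype (DNA damage repair defect). Inhibition of growth was derived by comparison with vehicle-exposed cultures.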

[16] = NCI Yeast Anticancer Drug Screen. Data for the rad18 strain (AID 177); settings: S. cerevisiae rad18 mutant growth inhibition, hits give high values
Outline: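 A genetically defined yeast mutant impaired in DNA damage repair was treated with test compounds, then its growth was measured against cultures receiving vehicle alone.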

[17] = at 5.0 µM (retest, dose inferred, filed as 0.5)
[18] = at 50.0 µM (retest, dose inferred, filed as 5.0)

Measured: growth inhibition

C[CH2][Sn]1([CH2]C)[O]C2C(O)OC(CO)C(O)C2[O]1 (stereo not drawn)
inactive: [1]; at 1.2 µM 0% | [1]; at 3.7 µM 10% | [1]; at 11.0 µM 19% | [1]; at 33.0 µM 29% | [2]; at 1.2 µM -8% | [2]; at 3.7 µM -15% | [2]; at 11.0 µM -9% | [2]; at 33.0 µM -2% | [2]; at 100.0 µM 61% | [3]; at 1.2 µM -8% | [3]; at 3.7 µM -21% | [3]; at 11.0 µM -34% | [3]; at 33.0 µM -23% | [3]; at 100.0 µM -17% | [4]; at 1.2 µM -19% | [4]; at 3.7 µM -21% | [4]; at 11.0 µM -3% | [4]; at 33.0 µM 2% | [4]; at 100.0 µM 69% | [5]; at 1.2 µM 12% | [5]; at 3.7 µM 12% | [5]; [17] 17% | [5]; at 11.0 µM -7% | [5]; at 33.0 µM 4% | [5]; [18] 67% | [5]; at 50.0 µM 33.5% | [5]; at 100.0 µM 66% | [6]; at 1.2 µM 10% | [6]; at 3.7 µM 4% | [6]; [17] 8% | [6]; at 11.0 µM 4% | [6]; at 33.0 µM 24% | [6]; at 100.0 µM 67% | [7]; at 1.2 µM 1% | [7]; at 3.7 µM -4% | [7]; at 11.0 µM 2% | [7]; at 33.0 µM -5% | [7]; at 100.0 µM 15% | [8]; [17] 22% | [8]; at 50.0 µM 53.5% | [9]; at 1.2 µM -53% | [9]; at 3.7 µM -73% | [9]; at 11.0 µM -69% | [9]; at 33.0 µM -100% | [9]; at 100.0 µM 45% | [10]; [17] -1% | [10]; [18] 37% | [10]; at 50.0 µM 63.6% | [11]; at 1.2 µM 3% | [11]; at 3.7 µM 4% | [11]; [17] 6% | [11]; at 11.0 µM 10% | [11]; at 33.0 µM 8% | [11]; [18] 69% | [11]; at 50.0 µM 55.6% | [11]; at 100.0 µM 63% | [12]; at 1.2 µM -58% | [12]; at 3.7 µM -42% | [12]; at 11.0 µM -27% | [12]; at 33.0 µM 15% | [13]; at 1.2 µM -2% | [13]; at 3.7 µM -2% | [13]; at 11.0 µM -4% | [13]; at 33.0 µM -12% | [13]; at 100.0 µM 39% | [14]; at 1.2 µM -12% | [14]; at 3.7 µM -5% | [14]; at 11.0 µM -8% | [14]; at 33.0 µM 16% | [14]; at 100.0 µM 59% | [15]; [17] 26% | [16]; at 1.2 µM 11% | [16]; at 3.7 µM 0% | [16]; at 11.0 µM 8% | [16]; at 33.0 µM 23%
active: [1]; at 100.0 µM 76% | [6]; [18] 75% | [6]; at 50.0 µM 80.5% | [8]; [18] 71% | [12]; at 100.0 µM 82% | [15]; [18] 88% | [15]; at 50.0 µM 72.5% | [16]; at 100.0 µM 73%
